Here are results for 21 sequences from the supplement of paper PMC10338343.

± gives the standard deviation.

In the first test the test system is MILI (PIWIL2) piRISC loaded with L1MC piRNA (26 nt). Description: pre-steady-state target cleavage rate (min^-1); guide: L1MC piRNA 5'p-UAACUAAAUACUAUGCAAGCUGUAGG; MIWI and MILI are mouse PIWI proteins and EfPiwi is from a freshwater sponge; tags in brackets are library labels; higher = faster piRNA-guided slicing of the target. The settings on record: auxiliary factor: 500 nM mouse GTSF1. The procedure:
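Cleave-'n-Seq: a library of target RNAs (target site embedded in constant flanks, ACAGCATTCCGCGTTAGTGATATCCG... 5' flank; DNA-blocked outside the site) at 0.1 nM was incubated with 1 nM active mouse MILI or MIWI piRISC (synthetic 5'-monophosphorylated piRNA guide) with or without 500 nM mouse GTSF1 at 33 °C for 1 min to 16 h. Uncleaved targets were sequenced and normalised to non-target controls, and the pooled three trials were fitted to a burst-and-steady-state model to give the pre-steady-state cleavage rate (min^-1; k3 is constrained to at most 1e-4). Sequence is the target site only; target names encode pairing extent (gX:gY) and contiguous / 1-mismatch / 2-mismatch / bulge geometry. Fits with R² ≤ 0 are excluded.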
Consider UCCUGGUAGAGCUUGCAUAGUAUUUAGUAA, for which the “pre-steady-state target cleavage rate” value is 0.206 ± 0.013.
As to UCCUGCUACUGCUUGCAUAGUAAUUAGUUA, the “pre-steady-state target cleavage rate” value amounted to 0.175 ± 0.023.
Same read-out and setting: then UCCUGGUACAGCUUGCAUAGUAUUUAGGUUA, with 0.163 ± 0.044; and UCCUGGAUCAGCUAGCAUAGUAUUUAGAUA, with 0.0957 ± 0.019.
The same measure, in the same setting: next, UCCUGGAUCAGCUUGCAUAGUAUUUAUGUUA: 0.133 ± 0.017.
As to UCCUCCUACAGCUUGCAUAGUAGUUAGUUA, the “pre-steady-state target cleavage rate” value came out at 0.192 ± 0.026.
“UCCUGGAUCAGCUUGCAUAGUAUUUAGUUA [g2:g22:cont:t1A]”: the “pre-steady-state target cleavage rate” value is 0.267 ± 0.017.
Still for that read-out and setting: then UCCUGGAUGAGCAACCAUAGUAUUUAGUAA, with 0.0492 ± 0.016; and UCCUCCUACAGCUGGCAUAGUAUUUAGUUA, with 0.294 ± 0.02.
With UCCUGGAACAGCAUGCAUAGAAUUUAGUUA, the “pre-steady-state target cleavage rate” value amounted to 0.0767 ± 0.018.
Same read-out and setting: next, UCCUGGUACAGCUUGCAUAGUAUUCUAGUUA: 0.353 ± 0.088; UCCUGGAUGUGCUUGCAAAGUAUUUACUUA: 0.0114 ± 0.0052; UCCUGGUACAGCUUGAUAGUAUUUAGUUA: 0.0803 ± 0.011.
UCCUGGAUGUCGAUGGAUAGUAUUUAGUUA: the “pre-steady-state target cleavage rate” value stood at 0.0431 ± 0.0076.
For UCCUGGAUGUCCUUGCAUAGUAAAUAGUAA, the “pre-steady-state target cleavage rate” value was 0.00932 ± 0.0037.
Consider UCCUGGAUGUGCUUGCAUAGUAUUUAAUUA, for which the “pre-steady-state target cleavage rate” value came to 0.0357 ± 0.011.
On to UCCUGGAAGAGCUAGCAUAGUAUUUAGUUA, for which the “pre-steady-state target cleavage rate” value was 0.212 ± 0.016.
The same measure, in the same setting: then UCCUGGAUCAGCAUGCAUAGUAUUAAGUUA, with 0.24 ± 0.012; and UCCUGGAUGUCCUUGCAAAGUAUUUAGUUA, with 0.0392 ± 0.0098.
On the same count and under the same terms, then “UCCUGGAUGUCCUUGCAUAGUAUUUAGUUA [g2:g19:cont:t1A]”, with 0.119 ± 0.018; and UCCUGGAUCUGCUUGCAAAGUAUUUAGUUA, with 0.0598 ± 0.013.

Still in this test, the particulars now being: auxiliary factor: none (no GTSF1).
Turning to UCCUGGUAGAGCUUGCAUAGUAUUUAGUAA, the “pre-steady-state target cleavage rate” value amounted to 0.0096 ± 0.0028.
In the case of UCCUGCUACUGCUUGCAUAGUAAUUAGUUA, the “pre-steady-state target cleavage rate” value was found to be 0.00358 ± 0.0023.
Take UCCUGGUACAGCUUGCAUAGUAUUUAGGUUA: the “pre-steady-state target cleavage rate” value turned out to be 0.00633 ± 0.0032.
Consider UCCUGGAUCAGCUAGCAUAGUAUUUAGAUA, for which the “pre-steady-state target cleavage rate” value is 0.00275 ± 0.0026.
As for UCCUGGAUCAGCUUGCAUAGUAUUUAUGUUA, the “pre-steady-state target cleavage rate” value worked out at 0.00471 ± 0.0027.
Take UCCUCCUACAGCUUGCAUAGUAGUUAGUUA: the “pre-steady-state target cleavage rate” value is 0.00325 ± 0.0032.
For the sequence “UCCUGGAUCAGCUUGCAUAGUAUUUAGUUA [g2:g22:cont:t1A]”, the “pre-steady-state target cleavage rate” value is 0.00864 ± 0.0019.
Turning to UCCUCCUACAGCUGGCAUAGUAUUUAGUUA, the “pre-steady-state target cleavage rate” value worked out at 0.00732 ± 0.0023.
With UCCUGGUACAGCUUGCAUAGUAUUCUAGUUA, the “pre-steady-state target cleavage rate” value worked out at 0.00551 ± 0.0045.
The same measure, in the same setting: next, UCCUGGAUGUGCUUGCAAAGUAUUUACUUA: 0.00362 ± 0.0028; UCCUGGUACAGCUUGAUAGUAUUUAGUUA: 0.00786 ± 0.0031; UCCUGGAUGUCGAUGGAUAGUAUUUAGUUA: 0.00383 ± 0.0027.
The same measure, in the same setting: next, UCCUGGAUGUGCUUGCAUAGUAUUUAAUUA: 0.00315 ± 0.003.
For UCCUGGAAGAGCUAGCAUAGUAUUUAGUUA, the “pre-steady-state target cleavage rate” value stood at 0.00677 ± 0.0024.
Turning to UCCUGGAUCAGCAUGCAUAGUAUUAAGUUA, the “pre-steady-state target cleavage rate” value worked out at 0.00634 ± 0.0023.
Regarding UCCUGGAUGUCCUUGCAAAGUAUUUAGUUA, the “pre-steady-state target cleavage rate” value was 0.00687 ± 0.002.
The same measure, in the same setting: next, “UCCUGGAUGUCCUUGCAUAGUAUUUAGUUA [g2:g19:cont:t1A]”: 0.00813 ± 0.0021.
On the same count and under the same terms, then UCCUGGAUCUGCUUGCAAAGUAUUUAGUUA, with 0.0085 ± 0.0023.
